Measured values published in PubChem BioAssay (Tox21).
Records with an inconclusive call do not appear. Activity calls are given as the source filed them. Unless noted, calls follow the shape of the dose curve; as a rule, active = well fitted curve in the direction sought with a large enough effect in the repeat runs; inconclusive = weak or mixed curves; inactive = no such curve, though single readings can be large; an effect the other way counts as inactive or inconclusive. Positions of bridges follow the written chain, without caps; N, C: chain ends. Non-standard residues stand in square brackets, D forms with d. Residues, ends and D or L forms follow the SMILES beside them. *: point of attachment. X2 = CC[C@H](C)CCCCC(=O)*; Dab = NCC[C@H](N)C(=O)O

Experiments:
[1] = qHTS assay for small molecules that induce genotoxicity in human embryonic kidney cells expressing luciferase-tagged ATAD5 (AID 651632); also: nearly all actives have a fitted effect of over 15% in size
Method in brief: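 Cells were seeded at 2,000 per well, dosed with compound, and incubated 16 hr at 37C in 5% CO2. Luciferase activity was then quantified after a 30 min room-temperature incubation with Amplite.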

[2] = qHTS assay for small molecule agonists of the p53 signaling pathway - cell viability (AID 651633; calls by dose curve; also: nearly all actives have a fitted effect of over 30% in size; also: potency is read from the fitted curve at half-maximal effect)
Method in brief: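 p53RE-bla cells were treated with compound for 16 hours at 37 C. Cytotoxicity was then measured as CellTiter-Glo luminescence after 30 min at room temperature.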

[3] = qHTS assay for small molecules that induce genotoxicity in human embryonic kidney cells expressing luciferase-tagged ATAD5 - cell viability (AID 651634; calls by dose curve; also: nearly all actives have a fitted effect of over 25% in size; also: potency is read from the fitted curve at half-maximal effect)
Method in brief: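 Cells (HEK293T, luciferase-tagged ATAD5) are seeded at 2,000 per well, dosed with compound or DMSO vehicle, and incubated 15.5 hr at 37C and 5% CO2. CellTiter-Fluor is added for 30 min before fluorescence is measured.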

[4] = qHTS assay for small molecule disruptors of the mitochondrial membrane potential - cell viability (AID 720634; calls by dose curve; also: nearly all actives have a fitted effect of over 20% in size; also: potency is read from the fitted curve at half-maximal effect)
Method in brief: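 Cytotoxicity was measured by ATP quantitation in HepG2 wells that had first been treated with compound for 1 hr and stained with m-MPI dye; CellTiter-Glo incubation was 30 min at room temperature.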

[5] = qHTS assay for small molecule disruptors of the mitochondrial membrane potential (AID 720635); also: potency is read from the fitted curve at half-maximal effect
Method in brief: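 HepG2 cells exposed to compound 1 hr at 37C, then Mito-MPS dye 30 min. Ratio read of aggregate (540/590 nm) versus monomer (490/535 nm) fluorescence.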

[6] = qHTS assay to test for compound auto fluorescence at 590 nm (red) in HepG2 cells (AID 720674)
Method in brief: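 Seeding: 2,000 HepG2 cells/well, MEM/10% FBS, overnight 37 C. Dosing: compound vs DMSO. Incubation: 1 hr, 37 C, 5% CO2. Read: fluorescence 540 ex/590 em, Rose Bengal sodium as red reference.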

[7] = qHTS assay to test for compound auto fluorescence at 535 nm (green) in HepG2 cells (AID 720675)
[8] = qHTS assay to test for compound auto fluorescence at 460 nm (blue) in HEK293 cells (AID 720678)
Method in brief: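 Cells were seeded and left to adhere for 4-5 hr at 37C. Compounds were then pin-transferred. After an overnight incubation at 37C under 5% CO2, intrinsic fluorescence at 405/460 nm was measured and referenced to triamterene.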

[9] = qHTS assay to test for compound auto fluorescence at 590 nm (red) in HEK293 cells (AID 720679)
Method in brief: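 Each well held 2,000 HEK293 cells in medium containing 10% dialyzed FBS. Following 4-5 hr attachment at 37C, 23 nL test compound or DMSO was added; plates sat overnight, and red fluorescence (540/590nm) was recorded.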

Measured: Potency

C[C@]12C=CC(=O)N[C@@H]1CC[C@@H]1[C@@H]2CC[C@]2(C)[C@@H](C(=O)Nc3cc(C(F)(F)F)ccc3C(F)(F)F)CC[C@@H]12
active: [5] 0.944 µM
inactive: [1] | [2] | [3] | [4] | [6] | [7] | [8] | [9]

CC(=O)Nc1ccc(OC(=O)c2ccccc2O)cc1
inactive: [1] | [2] | [3] | [4] | [6] | [7] | [8] | [9]
active: [5] 26.6 µM

Cn1c(=O)c2c(ncn2CCOC(=O)C(C)(C)Oc2ccc(Cl)cc2)n(C)c1=O
inactive: [1] | [2] | [3] | [4] | [5] | [6] | [7] | [8] | [9]

CC[C@H](C)CCCCC(=O)N[C@@H](CCN)C(=O)N[C@H](C(=O)N[C@@H](CCN)C(=O)N[C@H]1CCNC(=O)[C@@H]([C@H](C)O)NC(=O)[C@H](CCN)NC(=O)[C@H](CCN)NC(=O)[C@H](CC(C)C)NC(=O)[C@@H](CC(C)C)NC(=O)[C@H](CCN)NC1=O)[C@@H](C)O (X2-[Dab]T[Dab][Dab][Dab][dL]L[Dab][Dab][dT]; lactam 4-C)
inactive: [1] | [2] | [3] | [4] | [5] | [6] | [7] | [8] | [9]

CCCCCCOc1ccc(C(=N)N(CCCC)CCCC)c2ccccc12
inactive: [1] | [6] | [8] | [9]
active: [2] 21.1 µM | [3] 23.7 µM | [4] 26.6 µM | [5] 8.41 µM

COC(F)(F)C(Cl)Cl
inactive: [1] | [2] | [3] | [4] | [5] | [6] | [7] | [8] | [9]

C[C@@H]1C[C@H]2C3C[C@H](F)C4=CC(=O)C=CC4(C)[C@@]3(F)[C@@H](O)CC2(C)[C@@]1(O)C(=O)COC(=O)C(C)(C)C (some centres not stated)
inactive: [1] | [2] | [3] | [4] | [6] | [7] | [8] | [9]

O=C(O)[C@H]1/C(=C/CO)O[C@@H]2CC(=O)N21
inactive: [1] | [2] | [3] | [4] | [5] | [6] | [7] | [8] | [9]

O=C(OC[C@H]1O[C@](O)(COC(=O)c2cccnc2)[C@@H](OC(=O)c2cccnc2)[C@@H]1OC(=O)c1cccnc1)c1cccnc1
inactive: [1] | [2] | [3] | [4] | [5] | [6] | [7] | [8] | [9]

CC(C)(C)C1(O)CCN2CC3c4ccccc4CCc4cccc(c43)C2C1 (configuration not stated)
inactive: [1] | [3] | [4] | [6] | [7] | [8]
active: [2] 13.3 µM

CC(CN1c2ccccc2Sc2ccc(S(=O)(=O)N(C)C)cc21)N(C)C (configuration not stated)
inactive: [1] | [2] | [3] | [4] | [6] | [7] | [8]

CN(C)CCOc1ccccc1Cc1ccccc1 (tested in a mixture with another compound)
inactive: [1] | [2] | [3] | [4] | [6] | [7] | [8] | [9]

CC(C)=CCC/C(C)=C/C=C/C(C)=C/C=C/C(C)=C/C=C/C=C(C)/C=C/C=C(C)/C=C/C=C(\C)CCC=C(C)C
inactive: [1] | [2] | [3] | [4] | [6] | [7] | [8]

O=C(Nc1ccc(/C=C/c2ccc(NC(=O)c3cc(S(=O)(=O)O)c4cccnc4c3O)cc2S(=O)(=O)O)c(S(=O)(=O)O)c1)c1cc(S(=O)(=O)O)c2cccnc2c1O
inactive: [1] | [2] | [3] | [4] | [6] | [7] | [8] | [9]

O=C(OC1C[C@@H]2CC3C[C@H](C1)N2CC3=O)c1c[nH]c2ccccc12 (some centres not stated)
inactive: [1] | [2] | [3] | [4] | [6] | [7] | [8] | [9]

CCN(CC)CCCC(C)Nc1cc(/C=C/c2ccccc2Cl)nc2cc(Cl)ccc12 (configuration not stated)
inactive: [1] | [2] | [3] | [4] | [6] | [7] | [8] | [9]

CC(C)(CO)[C@@H](O)C(=O)NCCCC(=O)O
inactive: [1] | [2] | [3] | [4] | [6] | [7] | [8] | [9]

CCC(Oc1ccccc1)C(=O)N[C@@H]1C(=O)N2[C@@H]1SC(C)(C)[C@@H]2C(=O)O (some centres not stated)
inactive: [1] | [2] | [3] | [4] | [6] | [7] | [8] | [9]

CC(=O)O[C@H]1CC[C@@]2(C)C(=CC[C@@H]3[C@@H]2CC[C@]2(C)C(c4cccnc4)=CC[C@@H]32)C1
inactive: [1] | [2] | [3] | [4] | [6] | [7] | [8] | [9]

CCCCCCCCCCCC(=O)N(CCO)CCO
inactive: [1] | [2] | [3] | [4] | [6] | [7] | [8] | [9]

CC(C)N1CCN(c2ccc(OC[C@H]3CO[C@](Cn4cncn4)(c4ccc(Cl)cc4Cl)O3)cc2)CC1
active: [2] 11.4 µM
inactive: [1] | [3] | [4] | [6] | [7] | [8] | [9]
